M1 PAM: human CHRM1 positive allosteric modulation. CHO-K1 hM1, Fluo-8 calcium fluorescence, ACh EC20; 0% = ACh EC20, 100% = maximal ACh. activation, % at 3 µM. P11229. 360,000 tested, 0.088% active; in the data active = activation above about 19%, passing the limit was not always enough
Target sequence (P11229 whole entry, looked up): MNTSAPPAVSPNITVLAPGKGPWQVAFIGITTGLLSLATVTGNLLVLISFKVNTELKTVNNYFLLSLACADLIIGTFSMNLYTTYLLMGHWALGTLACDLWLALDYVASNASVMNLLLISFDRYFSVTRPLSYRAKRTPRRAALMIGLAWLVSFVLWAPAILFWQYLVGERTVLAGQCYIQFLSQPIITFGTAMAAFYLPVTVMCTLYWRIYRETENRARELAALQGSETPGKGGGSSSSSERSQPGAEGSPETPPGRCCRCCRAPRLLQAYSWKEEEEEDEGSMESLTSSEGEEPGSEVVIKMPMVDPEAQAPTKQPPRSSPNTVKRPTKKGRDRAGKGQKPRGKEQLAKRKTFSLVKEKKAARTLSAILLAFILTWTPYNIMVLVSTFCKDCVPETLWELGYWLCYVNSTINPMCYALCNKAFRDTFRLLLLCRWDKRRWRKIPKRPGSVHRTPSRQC
CHO-K1 Ca antag: nonselective inhibitor or artifact in parental CHO-K1 cells | ATP-induced calcium, Fluo-8 fluorescence | inhibition, % at 3 µM | 360,000 tested, 0.6% active | AID 602250;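 active = inhibition above a per-plate cutoff, the plate's mean sample inhibition plus 3 SD, cut at about 24% in these data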;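 also: 0% = DMSO plus EC80 ATP and 100% = DMSO alone without ATP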
CHO-K1 Ca ag: M1 agonist counterscreen hit in parental CHO-K1 cells; Fluo-8 calcium fluorescence; scaled to maximal ATP response, vehicle zero; activation, % at 3 µM; 360,000 tested, 0.48% active; AID 602248; in the data active = activation above about 15%;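 also: untransfected CHO-K1 host cells lacking M1 receptor as counterscreen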
CHRM1 antagonist: blocks human M1 muscarinic receptor | P11229 | CHO-K1 hM1, Fluo-8 calcium fluorescence, ACh EC80 antagonist | inhibition, % at 3 µM | 360,000 tested, 1.3% active | AID 588852;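 active = percent inhibition above its own plate's cutoff, namely the mean of that plate's compound wells plus 3 SD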;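 also: peak over basal fluorescence ratio during 140 s after agonist addition; 0% = ACh EC80 plus DMSO and 100% = DMSO alone without agonist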
CHO-K1 Ca PAM: nonselective activator or artifact in parental CHO-K1 calcium assay. activation, % at 3 µM. ATP EC20, Fluo-8 calcium fluorescence; 0% at ATP EC20, 100% at ATP max. 360,000 tested, 0.02% active;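 active = activation above the run cutoff, the mean activation of all test compounds plus 3 SD, cut at about 40% in these data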;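 also: peak over basal fluorescence ratio in a 140 s read after ATP addition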
CHRM1 agonist: agonists of human M1 muscarinic receptor; P11229; CHO-K1 hM1, Fluo-8 calcium fluorescence, agonist mode; 0% DMSO, 100% acetylcholine EC100; activation, % at 3 µM; 360,000 tested, 0.33% active; AID 588814;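 active = activation above the run's mean compound activation plus 3 SD, cut at about 16% in these data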;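 also: peak over basal fluorescence ratio within a 140 s kinetic read after compound addition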
* = called active by the depositor; . = no result shown. Sampled rows, rich in hits. Any-hit rate of the full collection: about 2.3%.

SMILES	M1 PAM	CHO-K1 Ca antag	CHO-K1 Ca ag	CHRM1 antagonist	CHO-K1 Ca PAM	CHRM1 agonist
CCn1c2ccccc2c2nc3cc(C(=O)O)ccc3nc21	4	24*	1	-1	-15	-6
C=CCn1c(-c2ccccc2)c[nH]c1=S	6	-12	2	-4	26	-2
COc1ccc(-c2csc(NC(=O)CSCc3c(C)noc3C)n2)cc1OC	-5	-7	5	-13	6	1
CCN(CCc1ccccc1)c1ccc2c(c1)C1CC2CCN1C(=O)OCc1ccccc1 (stereo unspecified)	11	-1	0	-15	8	-2
Fc1cccc(NC(=S)NCCN2CCOCC2)c1	13	-1	2	-12	26	-7
Cc1ccc(CN2CCC[C@]3(N[C@H](c4ccccc4)[C@@H]4C(=O)N(Cc5ccccc5)C(=O)[C@@H]43)C2=O)cc1	-3	29*	1	3	-15	-5
COC(=O)c1ccc(NC(=O)Nc2ccc([N+](=O)[O-])cc2)cc1	-11	20	16*	24	-6	4
COc1cccc(-c2c(C(=O)N/N=C(\C)c3ccco3)nnn2-c2nonc2N)c1	-6	14	6	18	-20	7
CC(C)(C)OC(=O)NCc1ccc(CNC(=O)c2nc[nH]c2C(=O)NCc2ccccc2)cc1	-5	-12	2	9	6	-2
O=C(CNC(=S)NC(=O)c1ccc(Cl)cc1)c1ccccc1	32*	1	0	3	-2	-5
O=C(Nc1ccc(SC(F)F)cc1)c1ccc2nccnc2c1	-24	-1	17*	24	-11	-3
CC(=O)[C@@]1(O)CC[C@H]2[C@@H]3CCC4=CC(=O)CC[C@]4(C)[C@H]3[C@@H](O)C[C@@]21C	7	6	0	-20	-8	2
Nc1[nH]ncc1-c1ccc(F)cc1	-8	-11	0	16	24	0
O=C(COC(=O)CNC(=O)c1ccccc1)NCCc1ccccc1	11	-7	1	-8	12	-3
COc1cccc(N2CCN(c3ccc4nnc(CCC(=O)Nc5ncccc5C)n4n3)CC2)c1	-15	0	2	38*	8	-4
c1ccc(-c2cnn3c(-c4ccccc4)c(-c4ccccc4)nc3n2)cc1	-9	28*	31*	41*	11	52*
Cc1ccc(C(=O)N(Cc2ccccc2)C(C)(C)C)cc1C	-26	10	0	51*	4	-7
CC(C)Cc1ccccc1S(N)(=O)=O	-11	-16	1	18	12	-4
O=C(Nc1ccc(Cl)c(Cl)c1)Nc1nccs1	-11	34*	11	27	-24	8
O=C(Nc1ccnn1C1CCN(Cc2cc(Cl)ccc2O)CC1)c1cccnc1	-16	-10	2	40*	-5	-5
O=C(Nc1ccc(N2CCN(C(=O)c3ccccc3)CC2)c(Cl)c1)c1ccco1	-5	-5	5	7	14	1
CCOc1ccc(S(=O)(=O)Nc2nc3ccccc3nc2Cl)cc1	2	-5	1	0	-10	-3
CCOC(=O)c1c(OCCO)nn(-c2ccc(Cl)cc2)c1N	-9	33*	3	7	-18	-2
C=CCC1(CC=C)CCCN1C(=O)c1cc(COc2ccc(C)nc2)on1	-14	49*	16*	55*	-28	2
CCOc1ccccc1N1CCN(C(=S)NC(=O)C23CC4CC(CC(C4)C2)C3)CC1	-4	-7	1	-12	25	-7
O=C(O)Cc1ccc(NC(=O)c2cccc(NC(=O)c3ccco3)c2)cc1	7	28*	-1	2	-14	0
COc1ccc(NC2SC(=O)N(C)C2=O)cc1 (stereo unspecified)	0	-5	0	9	5	-2
CCOC(=O)c1cn(Cc2ccccc2)c(C(=O)OC(C)(C)C)c1O	-21	0	44*	17	-19	15
Cc1cc(C)n2c(NC3CCCCC3)c(CC(C)C)nc2n1	.	-6	0	.	13	.
